Assay results: PubChem BioAssay (NCATS)
Results filed as inconclusive are left out. A call without a number means that no potency is given here. Active and inactive are the calls of the source. Calls come from the whole dose curve; as a rule, active = well fitted curve in the direction sought with a large enough effect; inconclusive = small, poorly fitted or top-dose-only effect, or another doubt; inactive = no such curve, though single readings can be large; an effect the other way counts as inactive or inconclusive.

Key:
[1] = biological target: Arylsulfatase A (Homo sapiens) (UniProt P15289); experiment: qHTS screen for enhancers of Arylsulfatase A (ASA1): LOPAC Validation Assay (AID 720538); note: potency is the fitted concentration of half-maximal effect
Arylsulfatase A (Homo sapiens), sequence (P15289 whole entry, looked up): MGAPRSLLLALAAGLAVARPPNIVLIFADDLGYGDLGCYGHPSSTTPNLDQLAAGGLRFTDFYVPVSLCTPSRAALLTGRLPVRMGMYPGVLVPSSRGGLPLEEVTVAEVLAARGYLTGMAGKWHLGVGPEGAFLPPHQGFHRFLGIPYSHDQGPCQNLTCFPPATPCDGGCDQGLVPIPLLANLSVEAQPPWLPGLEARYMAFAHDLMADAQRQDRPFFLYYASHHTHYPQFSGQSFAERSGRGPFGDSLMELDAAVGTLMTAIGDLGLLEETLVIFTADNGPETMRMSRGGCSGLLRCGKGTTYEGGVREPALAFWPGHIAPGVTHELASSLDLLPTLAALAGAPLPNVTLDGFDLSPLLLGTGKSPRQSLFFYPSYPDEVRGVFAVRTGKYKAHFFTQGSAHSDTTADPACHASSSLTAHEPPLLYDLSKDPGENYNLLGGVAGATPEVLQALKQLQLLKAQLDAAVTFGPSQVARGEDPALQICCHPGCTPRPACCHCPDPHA
Outline: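 Read-out: fluorescence at Ex=525/Em=598 nm after 1N NaOH final stop. Patient fibroblasts carrying ASA-I179S had 48h compound exposure, then 14h room-temperature pNCS hydrolysis (0.5mM final) in lysis buffer. Signal increase = enhanced activity.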

[2] = qHTS for compounds that reverse cellular toxicity of Amyloid beta (A-beta) peptide in yeast: LOPAC Validation Assay (AID 720559)
Outline: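 OD600 growth readout after 48 hr at 30 C; A-beta-toxic yeast plus pinned compounds in medium. Normalization: DMSO = negative, equimolar FeCl3 + clioquinol = positive.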

[3] = qHTS for Activators of Parkin Expression: LOPAC Validation Assay (NLuc Reporter) (AID 720572)
Outline: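 Compound effects on Parkin promoter activity were measured as NanoLuc luminescence after 24 h at 37 C. The neuronal reporter line also carried FLuc, which was read first. LOPAC compounds were tested at 7 concentrations, with normalization to DMSO (0%) and positive control (100%).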

[4] = qHTS for Activators of Parkin Expression: LOPAC Validation Assay (FLuc Reporter) (AID 720573)
Outline: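 FLuc luminescence read-out from a neuronal line expressing a Parkin-promoter-driven coincidence reporter. Cells treated 24 h at 37 C, 5% CO2 with compounds at 7 concentrations; signal increase normalized to DMSO and positive control.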

SMILES	Potency [1]	outcome [2]	Potency [3]	Potency [4]
N=C(N)c1ccc(OCCCCCOc2ccc(C(=N)N)cc2)cc1 (tested in a mixture with another compound)	inactive	inactive	inactive	inactive
CSC(N)=NCCC[C@H](N)C(=O)O	inactive	inactive	inactive	inactive
CCCn1c(=O)c(C)cn2nc(N)nc12	inactive	inactive	inactive	inactive
O=[N+]([O-])c1cccc2c(Br)[nH]nc12	inactive	inactive	inactive	inactive
Cc1ccc([N+](=O)[O-])cc1S(=O)(=O)N(C)C	inactive	inactive	inactive	inactive
CCCCCCCCCCC(C)(C)C(=O)Nc1c(OC)cc(OC)cc1OC	inactive	inactive	inactive	inactive
NC/C=C\C(=O)O	inactive	inactive	inactive	inactive
NC(=O)c1cc[n+](CC2=C(C(=O)O)N3C(=O)[C@@H](NC(=O)[C@@H](c4ccccc4)S(=O)(=O)[O-])[C@H]3SC2)cc1	inactive	inactive	inactive	inactive
CO/N=C(\C(=O)N[C@@H]1C(=O)N2C(C(=O)O)=C(CSc3nc(=O)c(O)nn3C)CSC12)c1csc(N)n1 (stereo partly drawn)	inactive	inactive	inactive	inactive
NC1(C(=O)O)CC1	inactive	inactive	inactive	inactive
NC(C(=O)N[C@@H]1C(=O)N2C(C(=O)O)=C(Cl)CS[C@H]12)c1ccccc1 (stereo partly drawn)	inactive	inactive	inactive	inactive
O=C(O)C1CN(CCCP(=O)(O)O)CCN1 (stereo not drawn)	inactive	inactive	inactive	inactive
CCc1ccc2c(-c3cccc(Cl)c3)nc(=O)n(CC)c2n1	inactive	inactive	inactive	inactive
CN1Cc2sccc2C(c2ccc(O)c(O)c2)C1 (stereo not drawn)	inactive	inactive	inactive	inactive
CC(C)Cn1c(=O)n(C)c(=O)c2[nH]cnc21	inactive	inactive	inactive	inactive
Cn1c(=O)[nH]c2ncn(C)c2c1=O	inactive	inactive	inactive	inactive
Cn1cc(C(F)(F)F)nc1-c1ccc(OCC(O)CNCCOc2ccc(O)c(C(N)=O)c2)cc1 (stereo not drawn)	inactive	inactive	inactive	inactive

SMILES	Potency [1]	outcome [2]	Potency [3]	Potency [4]
NCCCCN=C(N)N	inactive	inactive	inactive	inactive
C#CCn1c(=O)c2c(ncn2C)n(C)c1=O	inactive	inactive	inactive	inactive
CSc1nc(N)c2ncn([C@@H]3O[C@H](COP(=O)(O)OP(=O)(O)O)C(O)[C@H]3O)c2n1 (stereo partly drawn)	inactive	inactive	inactive	inactive
C[C@H]1CC2C3CCC4=CC(=O)C=C[C@]4(C)[C@@]3(Cl)[C@@H](O)C[C@]2(C)[C@@]1(O)C(=O)CO (stereo partly drawn)	inactive	inactive	inactive	inactive
c1ccc(C2CN3CCSC3=N2)cc1 (stereo not drawn)	inactive	inactive	inactive	inactive
COc1cc2c(CCNC(C)=O)c[nH]c2cc1O	37.9 µM (active)	inactive	inactive	inactive
COC1(C2=NCCN2)COc2ccccc2O1 (stereo not drawn)	inactive	inactive	inactive	inactive
C=C1C[C@@]23CC[C@H]4[C@@](C)(CCC[C@@]4(C)C(=O)O)[C@@H]2CC[C@]1(O)C3	inactive	inactive	inactive	inactive
CC(=O)NCCc1c[nH]c2ccc(O)cc12	inactive	inactive	inactive	inactive
NCCC1CCCC(CCN)N1 (stereo not drawn)	inactive	inactive	inactive	inactive
CC1CCN=C(N)S1 (stereo not drawn)	inactive	inactive	–	inactive
N#CC(=C(\N)Sc1ccccc1N)/C(C#N)=C(/N)Sc1ccccc1N	inactive	inactive	–	inactive
COc1ccc(NC(=O)c2ccc(-c3ccc(-c4noc(C)n4)cc3C)cc2)cc1N1CCN(C)CC1	inactive	inactive	–	inactive
CNCCc1cnc(CCC(c2ccccc2)c2ccccc2)[nH]1	inactive	inactive	inactive	inactive
N[C@@H](CS(=O)O)C(=O)O	inactive	inactive	inactive	inactive
COc1ccc2c(c1)c(CC(=O)O)c(C)n2C(=O)c1ccccc1	inactive	inactive	–	inactive
